Test results published in PubChem BioAssay (NCI).
The panel holds about 83,000 compounds, 20% with a hit somewhere; the sample as a whole holds those more often.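 Treatment: one concentration, 48 hours, 96-well format. Scoring: percent growth, with anything below 10 considered active.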 Values without a mark were called inactive. The source made the active and inactive calls.

Tests used:
Assay in all cases: NCI-60 one-dose screen, 48 h (100 = growth as untreated, 0 = no growth, -100 = all killed)
Details in all cases: 10 µM unless noted
[1] = tested on: NCI-H23 lung
[2] = tested on: NCI-H226 lung
[3] = tested on: NCI-H322M lung
[4] = tested on: HOP-62 NSCLC
[5] = tested on: NCI-H460 lung
[6] = tested on: HOP-92 NSCLC
[7] = tested on: NCI-H522 lung
[8] = tested on: A549/ATCC NSCLC
[9] = tested on: 786-0 renal
[10] = tested on: COLO 205 colon
[11] = tested on: DU-145 prostate
[12] = tested on: K-562 leukemia
[13] = tested on: MALME-3M melanoma
[14] = tested on: MDA-MB-231 breast
[15] = tested on: RXF 393 renal
[16] = tested on: SF-268 CNS
[17] = tested on: SF-295 CNS
[18] = tested on: SF-539 CNS
[19] = tested on: UACC-257 melanoma
[20] = tested on: M14 melanoma

Structure (SMILES) | growth [1] | growth [2] | growth [3] | growth [4] | growth [5] | growth [6] | growth [7] | growth [8] | growth [9] | growth [10] | growth [11] | growth [12] | growth [13] | growth [14] | growth [15] | growth [16] | growth [17] | growth [18] | growth [19] | growth [20]
O=C1c2cccc3cccc(c23)C(=O)N1CC#Cc1ccc2c3c(cccc13)C(=O)N(CCN1CCNCC1)C2=O | 73.7% | 102% | 98.6% | 110% | 73.1% | 87.7% | 99.8% | 109% | -2.58% (active) | 93.5% | 99.5% | -15.3% (active) | -45% (active) | 7.95% (active) | 82.9% | 93.8% | 94.1% | 10.2% | 104% | 101%
O=C(/C(=C(\C(=O)c1ccccc1)c1ccccc1)c1ccccc1)c1ccccc1 | 42% | 63.9% | 76% | 80.3% | 25.1% | 37.8% | 43.3% | 28.9% | 69.9% | 53.2% | 80.1% | 14.1% | 77.2% | 66.7% | 69.5% | 56.2% | 54.7% | 82.1% | 68.8% | 66.3%
CC(=O)c1c(C)[nH]c(-c2nc3ccc(N4CCN(C)CC4)cc3[nH]2)c1-c1ccc(N(C)C)cc1 | 40% | 47.4% | 40.6% | 24.6% | 53% | 33.1% | 42.1% | 40.2% | 38.7% | 7% (active) | 63.9% | 21.1% | 26.7% | 36.1% | 37.2% | 59.4% | 43.2% | 39.3% | 36.4% | 34.6%
O=C1NC(c2ccc(Cl)c(Cl)c2)=C/C1=C\c1ccccc1 | 84.8% | 57.7% | 79% | 69.1% | 18.6% | 72.1% | 79% | 55.1% | 9.12% (active) | 65.2% | 95.9% | 72.6% | 63.3% | 69.9% | 65.2% | 92.3% | 52.2% | 84.7% | 98.2% | 90.9%
O=C1C(Cl)=C(Nc2ccc(S(=O)(=O)c3ccc(NC4=C(Cl)C(=O)c5ccccc5C4=O)cc3)cc2)C(=O)c2ccccc21 | -12.9% (active) | 91.2% | 64.5% | 36.1% | 37.2% | -26.2% (active) | -67.4% (active) | 74% | 26.4% | -54.9% (active) | -15.1% (active) | 8.57% (active) | -48.5% (active) | 45.4% | -96% (active) | -56.3% (active) | 34.1% | 1.36% (active) | -81.3% (active) | -57.6% (active)
Cc1cc(N2CCN(C)CC2)nc(N(CCNc2ccnc3cc(Cl)ccc23)Cc2ccco2)n1 | 57.5% | 92.9% | 51% | 26.8% | 24.3% | 49.2% | 53.7% | 41.4% | 32.6% | -5.82% (active) | 56.8% | 1.61% (active) | -57.7% (active) | 9.87% (active) | 40.4% | 52.8% | -15.3% (active) | -68.3% (active) | 5.22% (active) | -87.5% (active)
Cc1nn(-c2ccc(Cl)cc2)c(=O)n1CCn1cnc2ccccc21 | 96.2% | 103% | 96.8% | 101% | 107% | 101% | 85.3% | 106% | 87.4% | 118% | 114% | 97.1% | 109% | 111% | 107% | 107% | 82.8% | 101% | 103% | 96.7%
COc1ccc(NC(=S)N/N=C/c2ccccc2SSCCC(=O)OC[C@H]2O[C@H](O)[C@H](O)[C@@H](O)[C@@H]2O)cc1 | 67.2% | 88.2% | 52.5% | 45.8% | 26.6% | 104% | 58.4% | 55.1% | 89.7% | 100% | 83.9% | 51.6% | 72.7% | 71.1% | 104% | 61.1% | 59.1% | 91.7% | 98.4% | 47.8%
Cc1ccc(Sc2sc(-c3ccccc3)nc2[P+](c2ccccc2)(c2ccccc2)c2ccccc2)cc1 | -12.2% (active) | -3.15% (active) | -19.1% (active) | -0.272% (active) | -19.1% (active) | -40.4% (active) | -5.65% (active) | 6.14% (active) | 6.12% (active) | -25.3% (active) | 10.7% | 2.4% (active) | -22.4% (active) | -29.5% (active) | -21.5% (active) | 15.5% | -20.9% (active) | 11.8% | 2.98% (active) | -7.46% (active)
COc1cc(/C=N/Nc2ncnc3c2c(C)nn3-c2ccc(F)cc2)ccc1O | 90.6% | 102% | 85.6% | 106% | 88.1% | 60.5% | 72.9% | 97.6% | 88.6% | 104% | 87.6% | 75.8% | 112% | 84.5% | 95.1% | 71% | 106% | 96.2% | 114% | 102%
CC(C)(C)c1nc(-c2ccc(O)c(O)c2)cs1 | 68.8% | 93.7% | 93.2% | 66.7% | 33.1% | 61.3% | 21% | 55.7% | 77.5% | 92.6% | 66.3% | 50% | 86.8% | 54.3% | 72% | 67.1% | 61.6% | 57.7% | 76.2% | 43.2%
O=C1c2ccccc2NC(c2cn(-c3ccccc3)nc2-c2cccnc2)N1Cc1ccccc1 (stereo not given) | 92.3% | 109% | 93% | 111% | 108% | 93.4% | 78.4% | 102% | 89.9% | 121% | 101% | 96.8% | 119% | 94.3% | 97.6% | 84.8% | 92% | 95.6% | 123% | 106%
Cn1cc(-c2csc(-c3cn(CCCN4CCCCC4)c4ccc(Br)cc34)n2)c2cccnc21 | 43.3% | 75.9% | 49.7% | -56.5% (active) | -66.8% (active) | 31.5% | 11.7% | -49% (active) | -75.9% (active) | -79.5% (active) | -26.5% (active) | -63.6% (active) | -25.7% (active) | -50.7% (active) | 23.3% | 46.1% | 31.8% | -73% (active) | 68.1% | -88.1% (active)
N=c1c(S(=O)(=O)c2ccccc2)cc2c(=O)n3ccccc3nc2n1C1CCCC1 | 95.8% | 91.9% | 74.9% | 79% | 105% | 39.4% | 92% | 80.2% | 80.8% | 113% | 93.2% | 76.6% | 108% | 64% | 86% | 83.5% | 91.2% | 83.7% | 111% | 110%
CC1(C)c2ccccc2C(=O)C1(Br)Cc1ccccc1 (stereo not given) | 74.1% | 94.1% | 95.5% | 95% | 96.8% | 83% | 83.1% | 94.6% | 81.7% | 97.9% | 92.5% | 42.7% | 121% | 105% | 83.5% | 89.6% | 85.7% | 89.9% | 99.4% | 89.1%
CN1CCN(c2ccc3nc(-c4[nH]ncc4Nc4ncnc5[nH]ccc45)[nH]c3c2)CC1 | -1.38% (active) | -10.2% (active) | 1.88% (active) | -0.445% (active) | 21% | 26.9% | -4.39% (active) | 24% | 2.96% (active) | -59.8% (active) | 7.18% (active) | 7.3% (active) | -16.6% (active) | -13% (active) | -71.7% (active) | -9.53% (active) | -1.58% (active) | -43.6% (active) | 11.7% | 3.42% (active)
